Reference: PubChem BioAssay AID1851 (National Center for Advancing Translational Sciences (NCATS), 2009)
Several values for one entry are separate records, joined by “and”; a condition that tells them apart may be missing. Identical values can stand only once. About 5,100 (32%) of roughly 16,000 compounds were called active. Not shown: some 25% with an inconclusive outcome. Calls come from the whole dose curve; as a rule, active = well fitted curve in the direction sought with a large enough effect; inconclusive = small, poorly fitted or top-dose-only effect, or effect the other way; inactive = no such curve, though single readings can be large or run the other way. The list shows a part of the results.

These compounds were tested against Cytochrome P450 3A4 (Homo sapiens) (UniProt P08684) (assay: Cytochrome panel assay with activity outcomes). Conditions: recombinant CYP, pro-luciferin dealkylation, luminescence, p450-cyp3a4; series mostly up to 57.1 µM.
% is set by controls: 0 for no effect and ±100 for the full control effect.

Chain of Cytochrome P450 3A4 (Homo sapiens) (P08684 whole entry, looked up): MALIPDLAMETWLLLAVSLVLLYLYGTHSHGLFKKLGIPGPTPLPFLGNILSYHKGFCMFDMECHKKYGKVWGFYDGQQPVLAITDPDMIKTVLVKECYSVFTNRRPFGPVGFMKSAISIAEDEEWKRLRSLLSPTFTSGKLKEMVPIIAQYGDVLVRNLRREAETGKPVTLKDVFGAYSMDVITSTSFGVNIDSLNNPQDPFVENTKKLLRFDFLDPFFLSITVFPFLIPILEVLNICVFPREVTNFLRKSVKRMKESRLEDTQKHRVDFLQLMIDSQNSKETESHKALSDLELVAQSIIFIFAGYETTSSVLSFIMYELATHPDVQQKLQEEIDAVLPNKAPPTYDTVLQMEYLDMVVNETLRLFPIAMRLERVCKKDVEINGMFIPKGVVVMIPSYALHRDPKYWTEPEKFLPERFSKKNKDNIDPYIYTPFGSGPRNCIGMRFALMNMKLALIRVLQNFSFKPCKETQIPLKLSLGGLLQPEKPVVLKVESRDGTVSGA

Row | SMILES | AC50 | activity, negative = inhibition
1 | CCOC(=O)CCCNC(=O)c1cncc(Br)c1 | 14.1 µM (active) | –
2 | O=Nc1c(-c2c(O)[nH]c3ccccc23)[nH]c2ccccc12 | 7.94 µM (active) | –
3 | O=C1CCCC=C1[C@@H](O)CCOC(c1ccccc1)(c1ccccc1)c1ccccc1 | – | -80.3% [at 11.4 µM] (inactive)
4 | Nc1ccc(N=Nc2ccc(-c3ccc(O)cc3)cc2)c2ccc(S(=O)(=O)O)cc12 | – | -11.1% [at 11.4 µM] (inactive)
5 | COc1ccc(C(=S)Nc2ccccc2)cc1 | 31.6 µM (active) | –
6 | Cc1cc(C)n(-c2ccc(F)cc2)c(=O)c1C(=O)O | inactive | –
7 | CC1CC(C)CN(C(=O)CSc2nnc(CSc3ncccn3)n2C)C1 (stereo unspecified) | – | 3.75% [at 2.29 µM] (inactive)
8 | CC1=NN(c2ccccc2)C(=O)[C@@H]1N=Nc1ccc(S(N)(=O)=O)cc1 | – | -5.5% [at 11.4 µM] (inactive)
9 | COc1ccc2[nH]cc(CCNc3nc(-c4ccccc4OC)nc4ccccc34)c2c1 | 2.51 µM (active) | –
10 | Cc1ccccc1C(=O)c1cccn1CC(=O)NCc1ccco1 | 22.4 µM (active) | –
11 | CC(C)(C)c1c2c(c(C(C)(C)C)c3c1OCN(Cc1ccccc1)C3)OCN(Cc1ccccc1)C2 | – | 5.7% [at 11.4 µM] (inactive)
12 | CO[C@H]1COC(=O)C/C=C\[C@@H](C)COC(=O)[C@@H](C)NC(=O)C/C=C\[C@@H]1C | – | 14.4% [at 11.4 µM] (inactive)
13 | O=C1C=C(NCCc2cc(Br)c(O)c(Br)c2)C(=O)c2ncccc21 | 3.16 µM (active) | –
14 | CN(CC(=O)O)Cc1c(O)c(Cl)cc(Cl)c1Cl | – | -14.8% [at 11.4 µM] (inactive)
15 | CC(C)(CO)Cc1cc(C(C)(C)C)c(O)c(C(C)(C)C)c1 | 2.51 µM (active) | –
16 | COC(=O)[C@@]1(Cc2ccc(OC)cc2)[C@@H]2[C@@H](CC(=O)[C@H]2CC(=O)C(=O)N(C)C)CN1C(=O)c1ccccc1 | 1 µM (active) | –
17 | Cc1cc(C)c(C#N)c(SCS(=O)c2ccc(C(C)(C)C)cc2)n1 (stereo unspecified) | 7.94 µM (active) | –
18 | c1ccc2c(Nc3ccncc3)nc(-c3ccoc3)nc2c1 | 1.26 µM (active) | –
19 | Cn1cc(-c2nc3cncnc3n(Cc3ccc(F)cc3)c2=O)c2ccccc21 | inactive | –
20 | CCOc1ccccc1Nc1ccc(N)cc1S(=O)(=O)O | – | -9.59% [at 11.4 µM] (inactive)
21 | O=C(Cn1ccc(=O)[nH]c1=O)Nc1ccc(C(=O)O)c(O)c1 | – | -4.95% [at 11.4 µM] (inactive)
22 | CC1=C(C(=O)O)N2C(=O)C(NC(=O)c3ccn(C)n3)C2SC1 (stereo unspecified) | inactive | –

Row | SMILES | AC50 | activity, negative = inhibition
23 | Cc1nc2cnc(Nc3ccccc3)nc2n(Cc2cccs2)c1=O | 7.94 µM (active) | –
24 | COc1cccc(C(=O)NCCN2CCOCC2)c1 | inactive | –
25 | Cc1ccc(OCCCN2C(=O)C(=O)c3cccc(C)c32)cc1 | 15.8 µM (active) | –
26 | CCN1C(=O)[C@H]2[C@H]3[C@H](O)[C@H](O)C/C(=N/O[C@@H]4O[C@H](COC(C)=O)[C@@H](OC(C)=O)[C@H](OC(C)=O)[C@H]4OC(C)=O)[C@@H]3CC[C@@H]2C1=O | – | -5.68% [at 11.4 µM] (inactive)
27 | O=C(CN(Cc1ccco1)C(=O)c1ccccc1)Nc1ccc(Cl)c(Cl)c1 | 17.8 µM (active) | –
28 | CCCc1nc(SCC(=O)NNC(=O)C2CCCCC2)c2ccccc2n1 | 3.55 µM (active) | –
29 | CCCCCN1CC(O)=C(c2nc(-c3ccc(Cl)cc3)cs2)C1=N | inactive | –
30 | COC(=O)C/C=C\[C@@H](C)[C@@H](/C=N\OC[C@@H]1O[C@H](c2ccccc2)C=C[C@@H]1Oc1ccc(OC)cc1)NS(=O)(=O)c1ccc(C)cc1 | 5.01 µM (active) | –
31 | COc1cccc(-c2ccc3ncnc(NCCNC(C)=O)c3c2)c1 | 15.8 µM (active) | –
32 | O=C(c1cnccn1)N1CCC[C@@]2(CCN(Cc3nccs3)C2)C1 | 15.8 µM (active) | –
33 | CCC(=O)NC(Nc1sc2c(c1C(=O)OC)CCCC2)(C(F)(F)F)C(F)(F)F | – | -7.25% [at 2.29 µM] (inactive)
34 | CCCn1nc2cc(C(=O)NCc3ccc4c(c3)OCO4)ccc2c1OCC | – | 32.6% [at 2.29 µM] (inactive)
35 | Cc1ccc(-n2ccnc2SCC(=O)N(CC(C)C)C2CCS(=O)(=O)C2)c(C)c1 (stereo unspecified) | – | -16.9% [at 2.29 µM] (inactive)
36 | CCc1c(C)c(C#N)c2nc3ccccc3n2c1Nc1c(C)n(C)n(-c2ccccc2)c1=O | 7.94 µM (active) | –
37 | CCOC(=O)c1c(C)c(C)n2c1NC(=O)C2 | – | -20.8% [at 11.4 µM] (inactive)
38 | O=C(CCN1CCCCC1)N1CCc2c([nH]c3ccccc23)[C@H]1c1cccnc1 | – | -11.2% [at 11.4 µM] (inactive)
39 | CCNc1nc(Oc2c(Cl)cccc2Cl)cc(C(F)(F)F)n1 | inactive | –
40 | NC(=O)C[C@H](NC(=O)Cc1ccc(O)cc1O)C(=O)O | inactive | –
41 | O=C(CSCC(=O)OCn1nnc2ccccc2c1=O)Nc1ccc(Cl)cc1 | 22.4 µM (active) | –
42 | CCCNc1c(F)c(F)c2c(C)c3ccccc3nc2c1F | 6.31 µM (active) | –
43 | CC(C)Cc1ccc([C@H](C)C(=O)O)cc1 | inactive | –
44 | O=C(CSCc1ccccc1Cl)NN1C(=O)c2ccccc2C1=O | 14.1 µM (active) | –

Row | SMILES | AC50 | activity, negative = inhibition
45 | Cc1nn(Cc2ccc(Cl)cc2)c(C)c1NC(=O)CSc1nc2c(c(C(F)(F)F)n1)CCc1ccccc1-2 | 3.16 µM (active) | –
46 | Cc1ccc(/C(O)=C2/C(=O)C(=O)N(CCCn3ccnc3)C2c2ccccn2)cc1 (stereo unspecified) | inactive | –
47 | CCOC(=O)NC(NC(=O)OCC)C(=O)c1ccc(F)cc1 | inactive | –
48 | CCCN1CC=C2C(C#N)=C(N)C(C#N)(C#N)C(c3cc(OC)ccc3OC)C2C1 (stereo unspecified) | 2 µM (active) | –
49 | CS(=O)(=O)N1CCC2(CC1)CN(c1ccncc1)C2 | inactive | –
50 | CS(=O)(=O)c1ccc(/C=N\NC(N)=S)cc1 | – | -4.4% [at 11.4 µM] (inactive)
51 | Cc1cccc(NC(=S)NNC(=O)c2csc3c2CCCC3)c1 | – | -15.2% [at 2.29 µM] (inactive)
52 | CCCN1CCC(=NNC(=O)c2ccc(Br)o2)CC1 | – | 11.6% [at 2.29 µM] (inactive)
53 | O=C1C[C@@H](O)[C@@H](O)[C@H]2[C@@H]3C(=O)N(C4CCCCC4)C(=O)[C@@H]3CC[C@H]12 | – | -5.08% [at 11.4 µM] (inactive) and -17.3% [at 11.4 µM] (inactive) and -26.5% [at 11.4 µM] (inactive)
54 | CCc1c2c(nc3cccc(C(C)C)c13)-c1cccc(=O)n1C2 | 15.8 µM (active) | –
55 | Clc1cccc(Cl)c1CSc1nnc(/C=C/c2ccccc2)o1 | – | -16.1% [at 11.4 µM] (inactive)
56 | COc1ccc(C(=O)Nc2ccc(NC(=O)c3ccco3)c(Cl)c2)cc1OC | – | -24% [at 11.4 µM] (inactive)
57 | Cc1[nH]n(C(C)(C)C)c(=O)c1Sc1ccc(Cl)cc1 | 15.8 µM (active) | –
58 | O=[n+]1c2c(n([O-])c3cc(F)c(F)cc31)CCCC2 | inactive | –
59 | Clc1ccccc1NN(Cc1ccncc1)c1ccccc1Cl | 0.251 µM (active) | –
60 | Cc1ccc(C(=O)N/C(=C\c2ccc(Br)cc2)c2nc(=S)[nH][nH]2)cc1 | 22.4 µM (active) | –
61 | O=c1[nH]c(=O)n([C@@H]2C[C@H](O)[C@H](CO)O2)cc1I | inactive | –
62 | O=C(O)CC[C@@H](C(=O)O)N1C(=O)c2ccccc2C1=O | – | -3.86% [at 11.4 µM] (inactive)
63 | Cc1ccc(/C=C/c2nnc(-c3cccs3)o2)cc1 | – | 6.75% [at 2.29 µM] (inactive)
64 | O=C(Nc1ccc2c(c1)OCCO2)c1cccc2nc3ccccc3nc12 | 11.2 µM (active) | –
65 | CCOC(=O)c1sc2nc(CC(=O)OC)nc(NCc3ccc(F)cc3)c2c1C | 4.47 µM (active) | –
66 | Cc1cc(C)c(S(=O)(=O)NCC2CCC(C(=O)NCc3ccc4c(c3)OCO4)CC2)c(C)c1 (stereo unspecified) | 0.891 µM (active) | –

Row | SMILES | AC50 | activity, negative = inhibition
67 | CC1=C(C(=O)Nc2ccccc2)C(c2ccco2)NC(=S)N1 (stereo unspecified) | – | 0.933% [at 2.29 µM] (inactive)
68 | COc1ncc2nc(-c3ccccc3)c(=O)n(-c3ccccc3)c2n1 | inactive | –
69 | CN(C)CCCn1c2ccccc2c2cnccc21 | – | -22.2% [at 11.4 µM] (inactive)
70 | CN(C)CCC=C1c2ccccc2C=Cc2ccccc21 | inactive | –
71 | C=C1C(=O)C=C2CN(C(=O)c3ccccc3)[C@@](Cc3ccc(F)cc3)(C(=O)OC)[C@@H]12 | 7.94 µM (active) | –
72 | Cn1cccc1C(=O)N1CCC2(CC1)CCN(c1ccccn1)CC2 | inactive | –
73 | O=C1c2ccccc2C(=O)N1CC(=O)N1c2ccccc2CCc2ccccc21 | 12.6 µM (active) | –
74 | Cc1ccc(CNC(=O)[C@H]2C[C@@H]2[C@H](NP(=O)(c2ccccc2)c2ccccc2)c2ccccc2)c(F)c1F | 0.316 µM (active) | –
75 | CS(=O)(=O)N1CCC2(CC1)CN(c1cccc(-c3ccccc3)c1)C2 | inactive | –
76 | COC(=O)[C@@H]1[C@@H]2C[C@H]3c4[nH]c5ccccc5c4CCN3C[C@@H]2CC[C@@H]1OS(=O)(=O)O | – | 0.48% [at 11.4 µM] (inactive)
77 | COC(=O)C/C=C\[C@@H](C)[C@@H](/C=N\OC[C@@H](O)COCc1ccco1)NS(=O)(=O)c1ccc(C)cc1 | 3.16 µM (active) | –
78 | COc1ccccc1CC(=O)O/N=C(\N)Cc1cccc2ccccc12 | 15.8 µM (active) | –
79 | Cc1cnc(CNc2ncncc2-c2ccccc2C)cn1 | 1 µM (active) | –
80 | C[C@@](N)(Cc1ccc(O)cc1)C(=O)O | inactive | –
81 | COc1ccc(CCN(C)CCC(=O)Nc2c(C)cc(C)cc2C)cc1OC | 7.94 µM (active) | –
82 | CN(Cc1ccco1)c1cc(-c2cccc(NS(C)(=O)=O)c2)ncn1 | 15.8 µM (active) | –
83 | CCn1c(-c2ccccc2Cl)nn(CC(=O)Nc2ccccc2OC)c1=S | 12.6 µM (active) | –
84 | CCCCn1c(SCC(=O)Nc2nccs2)nc2ccccc2c1=O | 3.16 µM (active) | –
85 | CN(C)c1nc(-c2cccc(NS(C)(=O)=O)c2)nc2ccccc12 | 6.31 µM (active) | –
86 | O=C(O)C(Cc1cccs1)C(=O)O | – | -8.79% [at 11.4 µM] (inactive)
